Assay results: PubChem BioAssay AID1159580 (chemical genetic matrix, 2015)
Where “and” joins values, the source holds several entries; their conditions need not be identical. Equal values may be shown once. Among all 5,500 compounds or so, about 2,000 (36%) were called active. About 18% were inconclusive and are not listed. Rule as the data show it: active = normalized growth mostly below about 0.91 (no sharp cut-off); inconclusive = no clear call, values can overlap the other calls; inactive = mostly above about 0.92. The list shows a part of the results.

Experiment: chemical genetic growth profiling, strain panel (AID 1159580);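 also: tested at 20 µM; growth read once vehicle control cultures reached saturation at 30 °C; 1 = growth at the plate median or of vehicle wells; lower values mean less growth of the strain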
Conditions: S. cerevisiae deletion strains, growth OD

Measured: normalized growth

Nc1ccc(N=Nc2ccccc2)c(N)n1
active: locus YAL021C, strain ccr4, hits give low values 0.597 | locus YAL026C, strain drs2, hits give low values 0.262 | locus YAL030W, strain snc1, hits give low values 0.909 | locus YBL061C, strain skt5, hits give low values 0.841 | locus YBR009C, strain hhf1, hits give low values 0.635 | locus YBR021W, strain FUR4, hits give low values 1.16 [resistant] | locus YBR023C, strain chs3, hits give low values 0.764 | locus YBR231C, strain swc5, hits give low values 0.742 | locus YBR279W, strain paf1, hits give low values 0.807 | locus YCL011C, strain gbp2, hits give low values 0.78 | locus YCL016C, strain dcc1, hits give low values 0.739 | locus YCL069W, strain vba3, hits give low values 0.725 | locus YDL192W, strain arf1, hits give low values 0.901 | locus YDR069C, strain doa4, hits give low values 0.846 | locus YDR137W, strain rgp1, hits give low values 0.351 | locus YDR195W, strain ref2 1.61 [resistant] | locus YDR297W, strain sur2, hits give low values 0.828 | locus YDR334W, strain swr1, hits give low values 0.833 | locus YDR335W, strain msn5, hits give low values 0.785 | locus YDR392W, strain spt3, hits give low values 0.6 | locus YEL003W, strain gim4, hits give low values 0.712 | locus YEL061C, strain CIN8 (second series), hits give low values 0.838 | locus YER015W, strain faa2, hits give low values 0.794 | locus YER016W, strain bim1, hits give low values 0.853 | locus YER111C, strain swi4, hits give low values 0.801 | locus YER155C, strain BEM2 (second series), hits give low values 0.226 | locus YFR010W, strain ubp6, hits give low values 0.862 | locus YGL173C, strain kem1, hits give low values 0.668 | locus YGL227W, strain vid30, hits give low values 0.83 | locus YGL240W, strain doc1, hits give low values 0.832 | locus YGL253W, strain hxk2, hits give low values 0.695 | locus YGR135W, strain pre9, hits give low values 0.854 | locus YHR013C, strain ard1, hits give low values 0.573 | locus YHR027C, strain rpn1, hits give low values 0.798 | locus YHR142W, strain chs7, hits give low values 0.543 | locus YJL095W, strain BCK1 (second series), hits give low values 0.478 | locus YJL129C, strain trk1, hits give low values 1.14 [resistant] | locus YJL164C, strain tpk1, hits give low values 0.759 | locus YJL166W, strain qcr8, hits give low values 0.494 | locus YJL187C, strain SWE1, hits give low values 0.727
inactive: locus YAL013W, strain DEP1, hits give low values 0.984 | locus YBR171W, strain sec66, hits give low values 0.96 | locus YBR229C, strain ROT2, hits give low values 1 | locus YCL029C, strain bik1, hits give low values 1.03 | locus YCR088W, strain abp1, hits give low values 0.945 | locus YDL005C, strain med2, hits give low values 1 | locus YDL035C, strain GPR1, hits give low values 0.932 | locus YDL040C, strain nat1, hits give low values 0.978 | locus YDL074C, strain BRE1, hits give low values 0.866 | locus YDL101C, strain DUN1, hits give low values 0.968 | locus YDL134C, strain PPH21, hits give low values 0.999 | locus YDL185W, strain tfp1, hits give low values 0.998 | locus YDR001C, strain nth1, hits give low values 1 | locus YDR101C, strain arx1, hits give low values 0.995 | locus YDR150W, strain NUM1, hits give low values 1.01 | locus YDR159W, strain sac3, hits give low values 0.884 | locus YDR162C, strain NBP2, hits give low values 0.939 | locus YDR318W, strain mcm21, hits give low values 0.951 | locus YDR388W, hits give low values 0.997 | locus YDR502C, strain sam2, hits give low values 0.954 | locus YEL037C, strain rad23, hits give low values 0.922 | locus YEL061C, strain CIN8, hits give low values 0.997 | locus YER110C, hits give low values 1.01 | locus YER155C, strain BEM2, hits give low values 1.03 | locus YER167W, strain BCK2, hits give low values 1.02 | locus YGL078C, strain dbp3, hits give low values 0.937 | locus YGL086W, strain mad1, hits give low values 0.971 | locus YGL167C, strain pmr1, hits give low values 0.977 | locus YGL248W, strain PDE1, hits give low values 0.989 | locus YGR078C, strain PAC10, hits give low values 0.918 | locus YGR229C, strain SMI1, hits give low values 0.996 | locus YGR252W, strain gcn5, hits give low values 0.943 | locus YHR030C, strain SLT2, hits give low values 0.995 and 0.956 | locus YHR079C, strain IRE1 (second series), hits give low values 0.99 | locus YHR079C, strain IRE1, hits give low values 0.965 | locus YHR094C, strain hxt1, hits give low values 1.02 | locus YHR129C, strain ARP1, hits give low values 1.01 | locus YHR200W, strain rpn10, hits give low values 0.983 | locus YIL066C, strain RNR3, hits give low values 0.956 | locus YIL073C, strain SPO22, hits give low values 0.972 | locus YIL125W, strain kgd1, hits give low values 1.02 | locus YIR030C, strain dcg1, hits give low values 1.02 | locus YJL092W, strain hpr5, hits give low values 0.945 | locus YJL095W, strain BCK1, hits give low values 0.833 and 0.952 | locus YJL115W, strain asf1, hits give low values 1.01 | locus YJL134W, strain LCB3, hits give low values 1 | locus YJL154C, strain vps35, hits give low values 0.98 | locus YJL168C, strain set2, hits give low values 1 | locus YJL187C, strain SWE1 (second series), hits give low values 0.961 | locus YJR043C, strain POL32, hits give low values 0.984 | locus YJR066W, strain TOR1, hits give low values 0.91
